Source: the supplement of paper PMC6555819

How the values were obtained:
Experiment in all cases: PBM binding z-score (relative to random genomic background probes); higher = stronger binding; sequences stand for … in GC…GCGATTGACAGCGTAGAATGAAGG
[1] = test system: FXR:RXRa (NR concentration 270 nM, RXRa partner concentration 90 nM)
In short: (§1)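 Random background probes are the reference for binding z-scores. These scores derive from regression-normalized fluorescence on custom Agilent 4×180K protein-binding microarrays incubated 1 h with ligand-free nuclear receptor dimers. Binding was detected with antibodies against each partner (one per run).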

[2] = test system: LXRa:RXRa (NR concentration 270 nM, RXRa partner concentration 90 nM)
In short: as §1

[3] = test system: LXRa homodimer (NR concentration 270 nM)
In short: as §1

[4] = test system: LXRb:RXRa (NR concentration 270 nM, RXRa partner concentration 90 nM)
In short: as §1

[5] = test system: LXRb homodimer (NR concentration 270 nM)
In short: as §1

[6] = test system: PPARa:RXRa (NR concentration 270 nM, RXRa partner concentration 90 nM)
In short: as §1

[7] = test system: PPARg:RXRa (NR concentration 180 nM, RXRa partner concentration 90 nM)
In short: as §1

[8] = test system: PPARg:RXRa 270nM:90nM, anti-RXR (NR concentration 270 nM, RXRa partner concentration 90 nM)
In short: as §1

[9] = test system: PPARg:RXRa 30nM:10nM, anti-RXR (NR concentration 30 nM, RXRa partner concentration 10 nM)
In short: as §1

[10] = test system: PPARg:RXRa 90nM:30nM, anti-RXR (NR concentration 90 nM, RXRa partner concentration 30 nM)
In short: as §1

| Sequence | PBM binding z-score [1] | PBM binding z-score [2] | PBM binding z-score [3] | PBM binding z-score [4] | PBM binding z-score [5] | PBM binding z-score [6] | PBM binding z-score [7] | PBM binding z-score [8] | PBM binding z-score [9] | PBM binding z-score [10] |
| --- | --- | --- | --- | --- | --- | --- | --- | --- | --- | --- |
| CGTCAAAGTGCAAGGTAACGTAACAGAAAGCAGC | 0.00612 | 0.219 | -0.312 | 0.159 | -0.589 | 0.731 | 0.773 | 0.593 | -0.0711 | 0.326 |
| TCTCGGAGGACACGAAGGTCAGAGATTTCCAGAG | 1.38 | 0.932 | 0.277 | 1.25 | -0.387 | 1.83 | 0.75 | 1.93 | 2.37 | 2.23 |
| CTACCAAGGTGAACATGGTCGTTGATTACTATTC | 0.63 | 0.673 | -0.0625 | 1.05 | -0.345 | 1.73 | 0.829 | 0.843 | 0.0499 | 0.359 |
| GCGACTGGGGCATCTGCAGGTTACCATAACTTAA | -0.256 | 0.365 | -0.281 | 1.41 | -0.198 | 1.53 | 0.863 | 1.01 | -0.39 | 0.715 |
| GATACAGGATCAGCTAGAGGCCAGAGTATGGAAA | -0.162 | -0.497 | -0.55 | -0.727 | -1.05 | -0.383 | 0.505 | -0.286 | 0.0459 | 0.0181 |
| ACAGACAGGTGATGAAGCTAACTCAGGCTATCAT | -0.132 | -0.408 | -0.326 | -0.472 | -0.446 | -0.116 | 0.522 | -0.13 | -0.153 | -0.11 |
| CTCGACAGGTCGTGCTCAGGTGAGTATACCAAAC | 0.806 | 0.431 | -0.39 | 0.643 | -0.717 | 1.59 | 0.0674 | 0.515 | -0.386 | -0.107 |
| CGTCCAAGGTCAAGGTCAGAGAAAGAGACTCGAA | 7.9 | 5.84 | 0.844 | 4.67 | 0.838 | 5.99 | 6.4 | 6.27 | 2.49 | 5.02 |
| CCTACTGGGCCAAAGGGCATTGATTCCAATGCTC | 0.0219 | 0.199 | -0.482 | 0.36 | -1.02 | 4.61 | 10.3 | 9.18 | 8.24 | 9.29 |
| CCTCGGAGGACAACAGGAGGTGAGAGCTGCCAGA | -0.0702 | -0.357 | -0.536 | -0.619 | -0.875 | -0.108 | 0.133 | -0.73 | -0.83 | -0.93 |
| GCTTACGGGTCAAAGGTAATAGCATGAATAGAAT | 6.06 | 4.07 | -0.0184 | 4.32 | 0.154 | 6.32 | 9.59 | 8.1 | 7.14 | 8.44 |
| TCTTGTAGATCAAGCAGGTTATGAAAGCCTGAGT | 0.147 | 0.219 | -0.495 | 0.124 | -0.429 | 0.732 | -0.162 | 1.27 | 2.34 | 1.89 |
| AGTCAATGTTCATCTAGGTAACGTAAGATATGCT | -0.0895 | -0.35 | -0.229 | -0.0742 | -0.311 | 0.296 | 0.881 | -0.0872 | -0.0799 | -0.00272 |
| TCGAGTAGGTTACCAATGGGGCAATCAGCTTTCT | -0.178 | 1.28 | -0.627 | 0.776 | -1.22 | 1.27 | 0.44 | 1.02 | 1 | 1.13 |
| GGAACGAGGGCAAAGTAGATAGCATCTGTCGACG | 0.832 | 0.557 | -0.498 | 0.289 | -0.467 | 1.98 | 2.48 | 2.96 | 0.802 | 2.23 |
| ATACGTAGGTTAGCTGGGGTCATTCAGACTAGGC | 5.03 | 5.91 | 2.24 | 4.72 | 0.757 | 4.24 | 1.72 | 2.91 | 0.452 | 1.55 |
| AGAATCAGGTTATTAAGATCAGGGAATTGCGGTC | 0.5 | 0.587 | 0.33 | 0.473 | 0.697 | 1.16 | 0.693 | 1.04 | 0.466 | 0.97 |
| GTTCGGAGGACAAGGTCAGAGCTTTGTCCGTAGA | 1.57 | 1.48 | -0.204 | 0.904 | -0.834 | 2.16 | 0.427 | 1.29 | -0.266 | 0.514 |
| ACAGACATGTGAGTGAAGGTAACTCAGCTGGACG | -0.28 | -0.449 | -0.659 | -0.669 | -0.436 | -0.3 | 0.817 | -0.286 | -0.111 | 0.163 |
| CCAGACACGTGAAAGGTAACTCAGTCTGGTACGC | -0.513 | -0.178 | -0.428 | 0.0481 | -0.283 | 0.287 | 0.636 | 0.0199 | -0.466 | -0.253 |
| CCGACTGGGGCAGAAAGGTTAACATACCATCCGG | 0.257 | 0.795 | 0.102 | 1.32 | -1.1 | 2.45 | 1.92 | 2.76 | 1.1 | 2.38 |
| CCTACTGGGCCAAAAGTCATTGATTCCAATGCTC | -0.29 | 0.0265 | -0.0792 | 0.111 | -0.713 | 3.54 | 7.06 | 7.89 | 8.84 | 9.3 |
| CCTGACGGGTCACTCCAGGTTATAGCATCGGAGT | 3.43 | 7.46 | 1.51 | 4.58 | -0.132 | 3.79 | 1.84 | 2.43 | 0.306 | 1.44 |
| AGAATGAGGTTATACGTAGATCTGGGAAGAAAGT | 2.02 | 1.53 | -0.23 | 1.2 | -0.294 | 3.14 | 1.88 | 2 | 0.653 | 1.38 |
